Measurements taken from PubChem BioAssay (Tox21).
Results filed as inconclusive are left out. The source made the active and inactive calls. Calls follow the shape of the dose curve; as a rule, active = well fitted inhibition curve with a large enough effect in the repeat runs; inconclusive = weak or mixed curves; inactive = flat fitted curve, though single readings scatter.

Experiment: qHTS assay to identify small molecule HDAC inhibitors (AID 1259364); also: nearly all actives have a fitted effect of over 45% in size; as to activity change, negative = inhibition: top concentration of the series differs between compounds
Conditions: HCT-116 HDAC-Glo I/II luminescence, 2 h; series mostly up to 92.4 µM; activity change, negative = inhibition: at the top concentration
Source text: U.S. Tox21 Program National Center for Advancing Translational Sciences [NCATS] NIH Chemical Genomics Center [NCGC] U.S. Environmental Protection Agency [EPA] National Institutes of Environmental Health Sciences [NIEHS] National Toxicology Program [NTP] U.S. Food and Drug Administration [FDA] Tox21 Assay Overview: Histone deacetylases (HDACs) are a group of epigenetic enzymes that regulate gene expression by histone deacetylation. HDACs are capable of introducing epigenetic modifications and such aberrations contribute to the onset and progression of several human diseases, thus making HDACs a popular therapeutic target. For identifying endogenous class I/II HDAC inhibitors a homogenous, luminogenic HDAC I/II cell based assay was used to measure the relative activity of class I and II HDACs from cells. Wild type HCT-116 cells were used to screen Tox21 libraries for identifying class I/II HDAC inhibitors.
Tox21 Assay Protocol Summary: HCT-116 cells were dispensed at 1,500 per well in 5uL of culture medium into white solid bottom 1536-well plates (Greiner Bio-One, Monroe, NC) using a Multidrop Combi (Thermo Scientific, Waltham, MA) dispenser. The assay plates were incubated at 37 C and 5% CO2 for an overnight, and then 23nL of compounds dissolved in DMSO and positive control were transferred using a Pintool station (Wako, San Diego, CA). The assay plates were incubated at 37C and 5% CO2 for 2hr. After compound treatment, 4uL of HDAC-Glo reagent (Promega Corporation, Madison, WI) was added to each well of the assay plates using Flying Reagent Dispenser (FRD, Aurora Discovery, San Diego, CA) and incubated the assay plates at room temperature for 30min. The luminescence signal was quantified using a ViewLux plate reader (Perkin Elmer, Shelton, CT).
% is scaled to controls: 0 for no effect and ±100 for the full control effect; potency is read from the fitted curve at half-maximal effect.

| Structure (SMILES) | activity change, negative = inhibition | Potency |
| --- | --- | --- |
| CN=C(N)NC(=O)Nc1c(C)cccc1C | 6.35% [at 42.5 µM] (inactive) | – |
| Nc1ccn([C@H]2CS[C@@H](CO)O2)c(=O)n1 | 1.29% (inactive) | – |
| Cc1ccc2c(c1)CCCN2 | 0.905% (inactive) | – |
| CCCCCCCC/C=C\CCCCCCCC(=O)OCCO | 1.49% (inactive) | – |
| CC1CCc2nccnc21 (stereo not given) | 1.62% (inactive) | – |
| O=C1NC(=O)c2cccc3cccc1c23 | -3.71% (inactive) | – |
| CC(C)(O)CCc1ccccc1 | -1.33% (inactive) | – |
| CCC1CCC(CCC(=O)O)C1 (stereo not given) | -3.78% (inactive) | – |
| CCN(CC)c1cccc(O)c1 | -5.52% (inactive) | – |
| C=C(C)c1ccccc1 | -0.84% (inactive) | – |
| CCC(=O)OCc1ccc(OC)cc1 | 5.9% (inactive) | – |
| CC(=O)OCC(=O)[C@@]1(OC(C)=O)[C@@H](C)C[C@H]2[C@@H]3C[C@H](F)C4=CC(=O)C=C[C@]4(C)[C@@]3(F)[C@@H](O)C[C@@]21C | 1.04% [at 42.5 µM] (inactive) | – |
| CCCCC(CC)COS(=O)(=O)O (stereo not given) | -0.461% (inactive) | – |
| CC[C@@H](CO)NCCN[C@@H](CC)CO | -0.612% [at 42.5 µM] (inactive) | – |
| CC(C)(C)C(O)/C=C/c1ccc2c(c1)OCO2 (stereo not given) | -11.2% [at 42.5 µM] (inactive) | – |
| Cc1ccc(NC(=O)N(C)C)cc1NC(=O)N(C)C | -13.2% (inactive) | – |
| C=CC(=O)O | -1.38% [at 42.5 µM] (inactive) | – |
| COc1ccc(C2C(=O)c3ccccc3C2=O)cc1 | – | 23.7 µM (active) |
| COc1cc(NC(C)CCCN)c2ncccc2c1 (stereo not given) | -1.15% [at 42.5 µM] (inactive) | – |
| O=C(O)c1cccc(C[C@@H]2COc3ccc(OCc4nc5cc(F)ccc5s4)cc3[C@@H]2O)c1 | -1.25% (inactive) | – |

| Structure (SMILES) | activity change, negative = inhibition | Potency |
| --- | --- | --- |
| CCCCCCCC(=O)Oc1c(Br)cc(C#N)cc1Br | -12.8% (inactive) | – |
| CCCCCCC(O)CCOC(C)=O (stereo not given) | -0.0523% [at 240 µM] (inactive) | – |
| Nc1cccc2c(N)cccc12 | 0.021% (inactive) | – |
| O=C(O)CNC(=O)c1ccccc1I | 3.13% [at 42.5 µM] (inactive) | – |
| O=CNNC=O | -1.7% (inactive) | – |
| O=c1[nH][nH]c(=O)c2cc([N+](=O)[O-])ccc12 | 1.16% (inactive) | – |
| CCCCCCC(O)CCCCCCCCCCC(=O)OC (stereo not given) | 3.45% (inactive) | – |
| CCOC(=O)N1CCC(Nc2ccc(Cl)cc2N)CC1 | 8.12% [at 42.5 µM] (inactive) | – |
| COc1ccc2nc(S(=O)Cc3ncc(C)c(OC)c3C)[nH]c2c1 (stereo not given) | – | inactive |
| Cc1cccc2sc(N)nc12 | -23% (inactive) | – |
| OCC(CO)n1cnc(-c2ccc(F)cc2)c1-c1ccnc(Oc2ccccc2)n1 | 0.126% (inactive) | – |
| Nc1nc(-c2ccc([N+](=O)[O-])cc2)cs1 | – | 12.3 µM (active) |
| CCOC(=O)Oc1ccc(CCNC(=O)[C@H](CCSC)NC(C)=O)cc1OC(=O)OCC | -11.9% [at 42.5 µM] (inactive) | – |
| Nc1ccc(F)cc1 | 1.48% (inactive) | – |
| CCCOC(=O)c1c(Cl)c(Cl)c(Cl)c(Cl)c1C(=O)OCCC | -2.12% (inactive) | – |
| C[C@@H]1[C@H](O)[C@@H](C)/C=C/C=C\C=C\C=C\C=C\C=C\C=C\[C@H](O[C@@H]2O[C@H](C)[C@@H](O)[C@H](N)[C@@H]2O)C[C@@H]2O[C@](O)(C[C@@H](O)C[C@@H](O)[C@H](O)CC[C@@H](O)C[C@@H](O)CC(=O)O[C@H]1C)C[C@H](O)[C@H]2C(=O)O (stereo in doubt) | -5.67% (inactive) | – |
| CCCCCCOC(=O)CCCCC | -0.762% (inactive) | – |
| CCCCCCC(CO)CCCC (stereo not given) | 0.128% (inactive) | – |
| O=C(O)CCCc1c[nH]c2ccccc12 | 4.01% (inactive) | – |
| CCCCCC | 3.49% (inactive) | – |
